The results in this text go back to PubChem BioAssay AID1628 (Sanford-Burnham Center for Chemical Genomics, 2009).

Hit rate of the full screen: of about 190,000 compounds, about 930 (0.49%) were called active. This is one part of the list. Results with a measured potency or affinity are listed apart. Values without a mark were called inactive.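 The calls were made as follows: active = z-score of insulin promoter reporter brightness in nuclei below -3 at 5 µM, with at least 500 cells counted; inconclusive = wells with under 500 cells, flagged as toxic or sparse; inactive = the rest.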

A short description of this test: decrease of insulin promoter-GFP reporter – imaging, high-content screening, mouse beta cells (AID 1628). The following applies: MIN6 insulin promoter GFP reporter, at 5 µM, hits give low values.
Regarding `CCOc1cccc(-c2nn3c(-c4cc(C)[nH]n4)nnc3s2)c1`, the z-score was 1.99.
To `CCC(C(=O)OCC(=O)Nc1cccc(S(=O)(=O)NC2=NCCCCC2)c1)c1ccccc1` (stereo not given) belongs 3.98; to `Cc1ccc(CNc2ccc3c(c2)OCO3)cc1`, 5.54; to `CCn1c(COc2ccc(=O)n(-c3ccccc3)n2)nnc1SCc1ccccc1C`, -4.23 (active).
Next, `CC(C)CCNC(=S)Nc1ccc([N+](=O)[O-])cc1`: -5.03 (active); `CCN(CC)C(=O)c1sc(NC(=O)c2ccncc2)c(C(=O)OC)c1C`: -4.37 (active); `Cc1ccc(-n2c(Cc3cccs3)nnc2SCC(=O)OC(C)C)cc1`: 3.05.
Next, `CC(OC(=O)c1ccc(S(=O)(=O)NCc2ccco2)cc1)C(=O)Nc1ncc(Cl)cc1Cl` (stereo not given): -5.26 (active); `COc1ccc(-c2c[n+](CC(=O)N3c4ccccc4Sc4ccccc43)c3n2CCC3)cc1`: -3.33 (active).
In the case of `Cc1ccccc1NC(=S)N(CCN(C)C)C(C)c1ccccn1` (stereo not given), the z-score is -6.19 (active).
Next, `NC(=O)c1ccc(NC(=O)COC(=O)c2c3c(nc4ccccc24)/C(=C\c2cccs2)CCC3)cc1`: -3.07 (active); `COc1cc([C@@H]2[C@H]3CN(C)CC=C3C(C#N)=C(N)C2(C#N)C#N)cc2c1OCO2`: 5.23; `C[N+](C)(C)CCCNC(=O)c1ccc(/C=N/O)nc1`: 0.8.
Next, `CCOc1ccc2[nH]c(=O)c(CN(Cc3cccs3)C(CC)c3nnnn3C(C)(C)CC)cc2c1` (stereo not given): -3.01 (active); `Cc1cc(N2CCOCC2)nc2ccc(NC(=S)N3CCCCC3C)cc12` (stereo not given): 1.7; `Cc1ccc(NC(=O)CCn2cccc2)cc1Cl`: 3.23.
Next, `CC1=C/C(=C\C=C(C#N)C#N)N(C)c2ccccc21`: 4.05; `Cc1ccc2c(c1)cc(CN(Cc1ccc3c(c1)OCO3)S(=O)(=O)c1ccccc1)c1nnnn12`: -3.75 (active); `COC(=O)c1cc(CSc2nc3ccc(C)cc3[nH]2)oc1C`: -3.9 (active).
With `COc1ccc(C2=Nn3c(nnc3-c3ccccc3OC)SC2)cc1OC`, the z-score is -3.31 (active).
Turning to `CN1CCN(C2=CC3=CC(=C(C#N)C#N)CCC3CC2)CC1` (stereo not given), the z-score was 10.9.
Next, `C#CCOCCOCCOCCNc1nc(N2CCN(C(=O)[C@H](CCCCN)n3cc(CCCC)nn3)CC2)nc(N2CCN(C(=O)[C@H](CCCCN)n3cc(CCCC)nn3)CC2)n1`: -4.64 (active).
Next, `Cc1ccccc1NCC(=O)N/N=C/c1c[nH]c2ccccc12`: 4.05; `Cc1cc(C)c2nc(NNC(=O)c3ccc(S(=O)(=O)N4CCc5ccccc5C4)cc3)sc2c1`: -5.92 (active); `O=C(COc1ccccc1)NCCn1ccc2ccccc21`: 1.18.
Turning to `CCCCCCCCCCCC(=O)c1c(O)cccc1O`, the z-score is -0.04.
Next, `CCCCNC(=S)NC(=O)c1ccc(Cl)cc1Cl`: 3.14; `COc1ccc(CCNc2ncnc3[nH]ncc23)cc1OC`: -7.54 (active); `CN1CCN(Cc2nc(N)nc(Nc3ccc4c(c3)OCCO4)n2)CC1`: 4.73.
Next, `CC(C)(C)c1nc(NC(=O)Nc2ccccc2)sc1Br`: -4.02 (active); `Cc1ccccc1C(=O)NCCCc1ccccc1`: -5.2 (active); `CCOc1ccccc1C(=O)Nc1nnc(COC)s1`: 0.76.
To `Cc1c(C(=O)O)cccc1-c1ccc(/C=C2/NC(=O)N(c3ccccc3)C2=O)o1` belongs 3.88.
`CCCCNc1ccc2c3c(cccc13)C(=O)N(CCCC)C2=O`: the z-score is 17.1.
To `O=C(Nc1ccc(Cl)cc1)/C(=C/c1ccc([N+](=O)[O-])cc1)c1nc2ccccc2s1` belongs -4.86 (active).
Next, `CN1C(=S)N(c2cccnc2)C(=O)/C1=C\c1ccc(N(C)C)cc1`: 5.58; `CC(=O)Nc1sc2c(c1CN1CCN(c3ccccn3)CC1)CCCC2`: -1.66; `Cc1ccn2cc(-c3ccc(S(=O)(=O)N4CCOCC4)cc3)nc2c1`: -0.88.
Next, `O=C(NNS(=O)(=O)c1ccc(F)cc1F)c1csc(-c2cccnc2)n1`: -3.45 (active); `Cc1ccccc1C(=O)NC1CCN(C(=O)N2CCOCC2)CC1`: 1.27; `COc1cc(OC)c2cc(C(=O)N/N=C/c3cccc(OC)c3O)[nH]c2c1`: -3.6 (active).
On to `CCCCCCc1cc2cc(-c3nnc(-c4ccccc4O)o3)c(=O)oc2cc1O`, for which the z-score is 7.49.
To `O=C(Nc1ccccc1)c1ccccc1NS(=O)(=O)c1ccc(Cl)s1` belongs -3.51 (active).
To `COc1ccccc1C(c1nnnn1Cc1ccccc1)N1CCN(c2nc3ccccc3s2)CC1` (stereo not given) belongs -5.06 (active); to `CCOC(=O)C(C(C)=O)C(c1ccc(OCCC(C)C)cc1)C(C(C)=O)C(=O)OCC` (stereo not given), 0.98; to `C/C(CC(=O)NCc1ccc(Cl)cc1)=N\NC(=O)Cc1ccccc1`, -4.08 (active).
To `CC(=O)C1=C(C)Nc2ncnn2C1c1ccc(Cl)cc1Cl` (stereo not given) belongs 3.45; to `O=C(c1cc([N+](=O)[O-])ccc1N1CCCC1)N1CCCC1`, 3.06; to `CN1CC=C2C(C#N)=C(N)C(C#N)(C#N)C(c3ccsc3)C2C1` (stereo not given), 4.07.
Consider `COc1c2ccoc2nc2c(OC)c(O)ccc12`, for which the z-score was -0.14.
Next, `CCOc1cc2[nH]c(=O)n(Cc3ccc(C(=O)NCCOC)cc3)c(=O)c2cc1OCC`: 1.15.
Next, `COC(=O)c1cc2c(-c3ccccc3)c(C)c3ccccn3c-2c1C(=O)OC`: 4.22; `CCOC(=O)/C(=C\C=C1/Sc2cc(OCC)c(OCC)cc2N1CC)C(C)=O`: 16.7; `c1ccc(N2CCN(c3nc(NCc4ccco4)c4ccccc4n3)CC2)cc1`: -3.05 (active).
To `COc1cccc(NC(=O)CSc2nncn2N)c1` belongs 0.29.
Turning to `O=c1oc2c3c4c(cc2c(C(F)(F)F)c1CCN1CCOCC1)CCCN4CCC3`, the z-score is 7.75.
To `c1ccc(CCNc2c3c(nc4ncnn24)CCC3)cc1` belongs -3.18 (active).
Next, `Cc1ccc(C)c(N=Nc2ccc(O)c3ncccc23)c1`: -4.77 (active).
As to `CCOC(=O)c1c(NC(=O)COC(=O)c2cc(OC)c(OC)cc2[N+](=O)[O-])sc(C)c1C`, the z-score was -7.34 (active).
As to `COC(=O)c1cnn2c(C(F)(F)F)cc(-c3ccc(F)cc3)nc12`, the z-score is 4.23.
